Lassa entry inh: qHTS for Inhibitors of binding or entry into cells for Lassa Virus | Lassa virus pseudotype entry inhibition, cell reporter | Potency, µM (highest dose often 37.9 µM), for the others: at the top dose activity change, negative = inhibition, usual class: inhibitors | 300,000 compounds, 1.2% hits; calls by dose curve; tested in HEK293 cells; note: potency is the fitted concentration of half-maximal effect; % is set by controls: 0 for no effect and ±100 for the full control effect; nearly all actives have a fitted effect of over 50% in size
FMDV antiviral: High Throughput Screening for Foot and Mouth Disease Virus Antivirals | FMDV antiviral cell-based qHTS | Potency, µM (series often up to 57.9 µM), for inactives: at the highest dose activity change, negative = inhibition, most hits filed as inhibitors | 410,000 compounds, 1.2% hits | AID 1159524, 2015; calls by dose curve; tested in HEK293T cells; note: read-out not given here; potency is the fitted concentration of half-maximal effect; % is set by controls: 0 for no effect and ±100 for the full control effect; nearly all actives have a fitted effect of over 45% in size
Shiga toxin inh: A qHTS for Small Molecule Inhibitors of Shiga Toxin. inhibition, % at 38.7 µM. Vero cells, Shiga toxin protein synthesis inhibition reporter. 290,000 compounds, 9.2% hits; in the data active = inhibition mostly above about 28%, no sharp cut-off; inactive = mostly below about 43%; note: 0% is about no effect
HCV inh: qHTS Assay for Inhibitors of Hepatitis C Virus (HCV) | 340,000 compounds, 3.4% hits | Potency, µM (series often up to 41.8 µM), for inactives: at the top dose activity change, negative = inhibition, usual class: inhibitors | Huh7.5.1 HCVcc-Cre infection, luciferase reporter, 44 h | AID 651820, 2012; active = well fitted inhibition curve with a large enough effect; inconclusive = small, poorly fitted or top-dose-only effect, or another doubt; inactive = no such curve, though single readings can be large or run the other way; note: potency is the fitted concentration of half-maximal effect; % is set by controls: 0 for no effect and ±100 for the full control effect
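Antiviral activity was scored by luciferase reporter output from cells infected with HCVcc-Cre (~0.5 moi) in presence of compound, 44 h infection period, cells seeded 1,000/well 4 h prior.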
CHX counter: Cycloheximide Counterscreen for Small Molecule Inhibitors of Shiga Toxin; cell reporter, cycloheximide protein synthesis inhibition counterscreen; max response, %; 300,000 compounds, 12% hits; AID 2314, 2010; in the data active = max response mostly above about 13%, no sharp cut-off; inactive = mostly below about 14%; note: read at 38.3 µM for the half of the compounds with a filed dose; 0% is about no effect
Marburg entry inh: qHTS for inhibitors of binding or entry into cells for Marburg Virus; Marburg virus pseudotyped entry inhibition, cell reporter; Potency, µM (highest dose often 37.8 µM), for the others: top-dose activity change, negative = inhibition, usual class: inhibitors; 300,000 compounds, 1.8% hits; calls by dose curve; tested in HEK293 cells; note: potency is the fitted concentration of half-maximal effect; % is set by controls: 0 for no effect and ±100 for the full control effect
* hit, by the source's call; [ ] = another dose, or the depositor's remark. Only some compounds are listed: those with a hit (about 13% of all), similar ones and a draw of the others.

What do the screens show for `COc1ccc(/C(O)=C/C(=O)C(=O)NNC(=O)C(O)(c2ccccc2)c2ccccc2)cc1`?
Lassa entry inh: 3.2%; FMDV antiviral: -20.2%; Shiga toxin inh: -8.0; HCV inh: -7.5%; CHX counter: 5.7; Marburg entry inh: inconclusive

What do the screens show for `Cc1c(CC(=O)N2CCCCC2)c(=O)oc2c(C)c(O)ccc12`?
Lassa entry inh: -5.8%[46.1 µM]; FMDV antiviral: 5.5%; Marburg entry inh: 7.4%[46.1 µM]

How did N#Cc1c(NC(=O)CSc2ncnc3c2cnn3-c2ccccc2Cl)sc2c1CCCC2 do in these assays?
Lassa entry inh: inconclusive; FMDV antiviral: -11.5%; Shiga toxin inh: -4.5; HCV inh: inconclusive; CHX counter: -3.2; Marburg entry inh: inconclusive

What do the screens show for `COC(=O)c1[nH]c2ccc(Cl)cc2c1NC(=O)Oc1ccccc1`?
Lassa entry inh: inconclusive; FMDV antiviral: 29.9%; Shiga toxin inh: 56.0*; HCV inh: -18.4%; CHX counter: 40.0*; Marburg entry inh: -0.8%

What do the screens show for `CCOc1ccc2nc(NS(=O)(=O)c3ccc(NC(C)=O)cc3)sc2c1`?
Lassa entry inh: -9.4%; FMDV antiviral: 109.2%; Shiga toxin inh: 25.3; HCV inh: 10.7%; CHX counter: 1.4; Marburg entry inh: 16.7%

Results for Cc1cc(C)cc(N2C(=O)N(Cc3cc(=O)n4ccccc4n3)c3ccccc3S2(=O)=O)c1 ?
Lassa entry inh: inconclusive; FMDV antiviral: -20.0%

How did O=C(CSc1ccc(-c2ccc(Cl)cc2)nn1)N1CCCc2ccccc21 do in these assays?
Lassa entry inh: inconclusive; FMDV antiviral: inconclusive; Shiga toxin inh: 26.2; HCV inh: inconclusive; CHX counter: 12.9*; Marburg entry inh: inconclusive

What do the screens show for `Cc1ccc(C)c(COc2coc(CN3CCN(C(=O)c4ccco4)CC3)cc2=O)c1`?
Lassa entry inh: inconclusive; FMDV antiviral: -17.6%; HCV inh: 3.7%; Marburg entry inh: -1.0%

What do the screens show for `Cc1ccc(SCc2nc(-c3ccccn3)no2)cc1`?
Lassa entry inh: -3.8%; FMDV antiviral: -3.3%; Shiga toxin inh: 69.2*; HCV inh: -8.4%; CHX counter: 25.0*; Marburg entry inh: 7.3%

Results for Cc1nc(C(C)NC(=O)CCc2nnc(CCCc3ccccc3)o2)c(C)s1 (stereo unspecified) ?
Lassa entry inh: 15.8%; FMDV antiviral: 46.9%; Shiga toxin inh: 74.8*; HCV inh: 0.6%; CHX counter: 31.7*; Marburg entry inh: -1.2%[46.1 µM]

What do the screens show for `CCn1c(C)csc1=NC(=O)c1ccccc1O`?
Lassa entry inh: inconclusive; Shiga toxin inh: 107.4*; HCV inh: -24.7%; CHX counter: 55.9*; Marburg entry inh: inconclusive

How did Cn1nnnc1SCC(=O)Nc1ccc2c(c1)OCCO2 do in these assays?
FMDV antiviral: 21.8%; Shiga toxin inh: 80.9*; HCV inh: 11.4%; CHX counter: 32.8*

Results for CC(C)(C)OC(=O)C[C@H]1C/C=C\C[C@@H](CC(=O)N[C@@H](CO)Cc2ccccc2)C(=O)N2CCC[C@@H]2COC1=O ?
FMDV antiviral: 3.8%; HCV inh: 10.4%

Results for COc1ccccc1CNc1cc(CSc2ccc(Cl)cc2)nc(C)n1 ?
Lassa entry inh: -7.5%; FMDV antiviral: 39.8µM*; Shiga toxin inh: -11.1; HCV inh: inconclusive; CHX counter: 6.8; Marburg entry inh: inconclusive

Results for O=C(N/N=C/c1ccc(-c2ccc(Br)cc2)o1)c1ccc2c(c1)OCO2 ?
Lassa entry inh: inconclusive; FMDV antiviral: 6.3%; Shiga toxin inh: 26.8; HCV inh: inconclusive; CHX counter: 14.2; Marburg entry inh: -18.3%[46.1 µM]

Results for CCOc1cc(/C=C(\C#N)C(=O)Nc2ccccn2)ccc1O ?
Lassa entry inh: 10.2%[46.1 µM]; FMDV antiviral: 29.7%; Shiga toxin inh: 44.5; HCV inh: inconclusive; CHX counter: 12.8*; Marburg entry inh: inconclusive

How did Cc1cc(C)n2nc(-c3cccc(Br)c3)cc2n1 do in these assays?
Lassa entry inh: inconclusive; FMDV antiviral: 24.2%; HCV inh: inconclusive; CHX counter: 31.8*; Marburg entry inh: 2.8%[46.1 µM]
